According to PubChem BioAssay AID651899 (Broad Institute, 2012):
Entries with a potency or affinity are not part of this list. A number with no mark means an inactive call. How the calls were made is not given here.

test: HEK293 cell viability loss – plate reader, cherry-pick, cytotoxicity control, dose response (AID 651899); conditions: series mostly up to 26 µM; activity change, negative = cytotoxicity: at the top concentration;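 further: cells exposed to compound for 48 hours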

Row | SMILES | activity change, negative = cytotoxicity
1 | CCCC(=O)Nc1cccc(NC(=O)c2ccc(C)c([N+](=O)[O-])c2)c1 | -12.6%
2 | C[C@@H]1CN([C@@H](C)CO)C(=O)c2cc(C#Cc3cccnc3)cnc2O[C@H]1CN(C)S(C)(=O)=O | 39.9%
3 | O=C(COc1ccc2ccc(=O)oc2c1)N1CCN(c2ccc(F)cc2)CC1 | -4.76%
4 | COc1ccc(Cn2ccc(=O)c(Cc3c(Cl)cccc3Cl)c2C)cc1 | 9.69%
5 | O=C(N[C@H]1CC[C@@H](CCn2cc(-c3cccnc3)nn2)O[C@@H]1CO)c1ccccc1F | -2.93%
6 | CC(=O)c1ccc(C(=O)N2CCCC(CO)(Cc3ccccc3C)C2)s1 (stereo unspecified) | -20.1%
7 | O=C(Nc1ccccc1)N1CCN(Cc2ccc3c(c2)OCO3)CC1 | 9.86%
8 | CC1=C(C#N)C(c2cccnc2)C2=C(CC(c3ccc(Cl)cc3)CC2=O)N1 (stereo unspecified) | -11.8%
9 | Cc1ccccc1S(=O)(=O)NCC[C@H]1CC[C@@H](NC(=O)Nc2cccc(F)c2)[C@H](CO)O1 | -4.64%
10 | COc1cc(-c2n[nH]c(=S)n2Cc2ccccc2)cc(OC)c1OC | -0.008%
11 | CC(=O)c1ccc(N2CCN(C(=O)Cc3ccccc3)CC2)c(F)c1 | 0.47%
12 | O=C(Nc1ccc2nccnc2c1)c1cnccn1 | -15.9%
13 | COc1ccc(NC2c3ccccc3C(=O)N2c2cccnc2)cc1Cl (stereo unspecified) | -15%
14 | CCNC(=O)[C@@H]1[C@@H](CO)[C@@H]2Cn3c(ccc(-c4cccnc4)c3=O)[C@@H]2N1Cc1ccc2c(c1)OCO2 | 26.9% [at 23.5 µM]
15 | COc1ccc(C2c3c(-c4cc(Cl)c(C)cc4O)n[nH]c3C(=O)N2Cc2cccnc2)cc1OC (stereo unspecified) | -10.2%
16 | CC(=O)c1ccc(C(=O)N2CCCC(CCC(=O)N(C)CCc3ccccn3)C2)s1 (stereo unspecified) | 26.2%
17 | COc1cccc(-c2ccc3c(c2)[C@H]2[C@H](CCN2C(=O)C2CCC2)[C@@H](CO)N3)c1 | 2.77%
18 | CN1CCN(c2ncnc3c2[nH]c2ccc(F)cc23)CC1 | 13.6%

Row | SMILES | activity change, negative = cytotoxicity
19 | Cc1nc2c(C(=O)N3CCN(c4ccccn4)CC3)cnn2c(C)c1Cc1cccc(Cl)c1 | 7.49%
20 | Cc1nc(=O)c(-c2ccccc2)c(C)n1-c1ccc(Br)cc1 | 21.7%
21 | CC(C)n1c(N2CCN(C(=O)c3cccs3)CC2)nc2ccccc21 | 12.8%
22 | CCN1[C@H](C(=O)NCc2ccccc2)[C@@H](CO)[C@@H]2Cn3c(ccc(-c4cccnc4)c3=O)[C@@H]21 | 12.6%
23 | O=C(Nc1cccnc1)c1cc2nc(C3CC3)cc(C(F)(F)F)n2n1 | 10.3%
24 | COc1ccc([N+](=O)[O-])cc1C(=O)NC1CCN(Cc2ccccc2)CC1 | 24%
25 | CN1c2ccc(-c3cccc(F)c3)cc2[C@H]2[C@H](CCN2C(=O)c2ccc3c(c2)OCO3)[C@H]1CO | 1.38% [at 23.5 µM]
26 | O=C(N[C@H]1CC[C@@H](CCn2cc(-c3cccnc3)nn2)O[C@H]1CO)c1ccccc1F | 3.59%
27 | C[C@@H]1CN([C@H](C)CO)C(=O)Cc2cc(NC(=O)Cn3cnnn3)ccc2O[C@H]1CN(C)Cc1ccc2c(c1)OCO2 | 0.316% [at 23.5 µM]
28 | Nn1c(SCCOc2ccccc2)nnc1-c1cccnc1 | 3.82%
29 | O=C(c1cccc(F)c1)N1CC[C@@H]2[C@@H](CO)Nc3ccc(-c4cccc(F)c4)cc3[C@@H]21 | 4.74%
30 | COc1ccc(C(=O)Nc2cccc(NC(=O)c3cccs3)c2)cc1 | 6.74%
31 | CCNC(=O)[C@H]1[C@H](CO)[C@H]2Cn3c(ccc(-c4cccc(F)c4)c3=O)[C@H]2N1C(=O)Cc1cccnc1 | 11.2%
32 | CC(C)(C)c1cc(C(=O)Nc2cccnc2)cc(C(=O)Nc2cccnc2)c1 | -6.15%
33 | Cc1cccc(C2c3[nH]c4ccccc4c3CCN2C(=O)CN2CCOC2=O)n1 (stereo unspecified) | 12.6%
34 | C[C@H](CO)N1C[C@H](C)[C@@H](CN(C)Cc2ccc3c(c2)OCO3)Oc2ccc(NC(=O)Cn3cnnn3)cc2CC1=O | 17% [at 12 µM]
35 | C[C@@H](C(=O)N1CCN(Cc2ccc3c(c2)OCO3)CC1)n1nnc2ccccc2c1=O | -16.2%
36 | COc1ccc(C(=O)Nc2ccc(Cn3ccnc3)cc2)cc1OC | 24.3%
